Screens from PubChem.
In the library only some 9.2% were active in any assay of this set; here they are far more common.
SMN2 splice enh: qHTS Assay for Enhancers of SMN2 Splice Variant Expression | HEK293 SMN2-luciferase splicing reporter, luminescence, 30-36 h | Potency, µM (series often up to 46.1 µM), for the others: at the top dose activity change, positive = activation, actives largely listed as activators | actives 2.8% (n = 210,000); also: % of control where 0% means no effect; nearly all actives have a fitted effect of over 55% in size
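HEK293 cells carry an SMN2 minigene-luciferase reporter in which exon 7 inclusion puts luciferase in frame. Cells were seeded at 2000 cells/well, attached for 10-12 hours, then exposed to compounds for 30-36 hours at 37C before ONE-Glo luminescence.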
NPC1 promoter act: qHTS Assay for NPC1 Promoter Activators; actives 2.4% (n = 320,000); Potency, µM (top dose mostly 9.22 µM), for inactives: at the top dose activation, usual class: activators; Huh7 NPC1 promoter luciferase reporter, 24 h; AID 485313, 2010; also: % of control where 0% means no effect; nearly all actives have a fitted effect of over 60% in size
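Luminescence from an NPC1 promoter-driven luciferase reporter in stably transfected Huh7 cells was measured after 24 h compound treatment at 37 °C, followed by 10 min ambient incubation with luciferase detection reagent.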
ELG1 genotoxic: qHTS screen for small molecules that induce genotoxicity in human embryonic kidney (HEK293T) cells expressing luciferase-tagged ELG1. Potency, µM (series often up to 46 µM), for the others: top-dose activity change, positive = activation, hits mostly activators. HEK293T ELG1-luciferase reporter, luminescence, 16 h. actives 1.3% (n = 330,000); also: % of control where 0% means no effect; nearly all actives have a fitted effect of over 60% in size
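ELG1-luciferase HEK293T cells, 2,000/well; compound pinned in; 16 hr, 37 °C, 5% CO2; ONE-Glo, 30 min RT; luminescence on CCD imager.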
Rab9 promoter act: qHTS Assay for Rab9 Promoter Activators | AID 485297, 2010 | actives 2.8% (n = 320,000) | Huh7 Rab9 promoter-luciferase reporter, luminescence, 24 h | Potency, µM (highest dose often 9.22 µM), without a hit: at the top dose activation, negative = inhibition, usual class: activators; also: % of control where 0% means no effect; nearly all actives have a fitted effect of over 60% in size
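Measured in stably transfected Huh7 cells bearing a Rab9 promoter–luciferase construct: 24 h compound treatment at 37 °C, followed by luminescence detection.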
FLuc modulator: qHTS profiling assay for firefly luciferase inhibitor/activator using purifed enzyme and Km concentrations of substrates (counterscreen for miR-21 project); AID 588342, 2011; Potency, µM (top dose mostly 57.5 µM), for the others: top-dose activity change, negative = inhibition, hits mostly inhibitors; purified FLuc, Km substrates, luminescence inhibition; Luciferin 4-monooxygenase (Photinus pyralis), P08659; actives 6.9% (n = 360,000);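 also: plate controls were vehicle for no effect and reference inhibitor for full effect; nearly all actives have a fitted effect of over 55% in size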
Target sequence (P08659 whole entry, looked up): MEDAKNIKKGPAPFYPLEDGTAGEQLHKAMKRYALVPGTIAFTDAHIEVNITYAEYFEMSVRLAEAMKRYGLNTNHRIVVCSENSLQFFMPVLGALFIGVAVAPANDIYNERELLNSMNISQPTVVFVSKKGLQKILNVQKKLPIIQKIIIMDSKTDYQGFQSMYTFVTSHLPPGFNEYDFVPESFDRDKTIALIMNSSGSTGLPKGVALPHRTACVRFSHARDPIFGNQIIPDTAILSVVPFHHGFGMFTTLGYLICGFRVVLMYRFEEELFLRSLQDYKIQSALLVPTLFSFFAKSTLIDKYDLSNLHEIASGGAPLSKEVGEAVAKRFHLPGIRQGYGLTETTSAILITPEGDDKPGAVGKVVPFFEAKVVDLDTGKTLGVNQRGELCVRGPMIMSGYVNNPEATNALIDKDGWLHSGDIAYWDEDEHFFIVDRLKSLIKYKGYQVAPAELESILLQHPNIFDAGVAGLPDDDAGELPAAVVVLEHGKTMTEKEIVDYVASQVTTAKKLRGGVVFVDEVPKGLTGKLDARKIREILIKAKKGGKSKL
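Biochemical qHTS of compounds, final roughly 60 µM downward over six points, against 10 nM purified firefly luciferase using Km concentrations of substrates (10 uM D-luciferin, 10 uM ATP) in Tris acetate pH 7.5 buffer; luminescence output.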
ELG1 DNA repair: qHTS screen for small molecules that inhibit ELG1-dependent DNA repair in human embryonic kidney (HEK293T) cells expressing luciferase-tagged ELG1. HEK293T ELG1-luciferase reporter, luminescence, 16 h; DNA damage induced by 5-fluorouridine. AID 504467, 2011. actives 2.3% (n = 330,000). Potency, µM (doses to about 46.1 µM), for inactives: at the top dose activity change, negative = inhibition, most hits filed as inhibitors; also: % is scaled to controls: 0 for no effect and ±100 for the full control effect; nearly all actives have a fitted effect of over 55% in size
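Reporter activity after DNA damage by 5-fluorouridine is monitored. Compound-treated cells incubate 16 hr at 37 °C, then ONE-Glo is added for 30 min before luminescence reading.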
The depositor's hits bear a star; ? = inconclusive; / = no result shown; [ ] = dose if it differs, or a comment. Calls follow the shape of the dose curve; as a rule, active = well fitted curve in the direction sought with a large enough effect; inconclusive = small, poorly fitted or top-dose-only effect, or another doubt; inactive = no such curve, though single readings can be large; an effect the other way counts as inactive or inconclusive. Potency is read from the fitted curve at half-maximal effect.

SMILES	SMN2 splice enh	NPC1 promoter act	ELG1 genotoxic	Rab9 promoter act	FLuc modulator	ELG1 DNA repair
COc1ccc(Br)cc1C(=O)Nc1nc2ccc(F)cc2s1	-54%	/	/	/	?	/
CCOc1ccc(/C=N/NC(=O)c2[nH]c3ccc(C)cc3c2C)cc1	/	-3%	-2%	4%	11µM*	-7%
CCn1c(SCC(=O)Nc2ccc3c(c2)OCCO3)nnc1-c1c[nH]c2ccccc12	/	-2%	1%	-3%	13µM*	-4%
COc1cccc2[nH]c3c(N4CC(C)CC(C)C4)ncnc3c12 (stereo unspecified)	-18%	-1%	-6%	-1%	-12%	15µM*
Cc1cc2oc(C(=O)Nc3cccc(-c4nc5ccccc5o4)c3)c(C)c2cc1C	/	/	/	/	2%	/
CC(=O)c1ccc(S(=O)(=O)N(C)CCCC(=O)N(C)Cc2c(F)cccc2Cl)cc1	/	1%	-7%	4%	1%	-19%
CC(C)CN1CC(C(=O)O)CC1=O (stereo unspecified)	/	-4%	-1%	-4%	2%	11%
COc1cc(Br)c(/C=C(\C#N)c2nc3ccccc3[nH]2)cc1OC	28%	/	/	/	8.5µM*	/
Cc1ccccc1Nc1nc(-c2sc(NC(=O)c3ccccc3)nc2C)cs1	2%	1%	0%	-4%	8.5µM*	?
COc1ccc2nc(NC(=O)c3ccccc3[N+](=O)[O-])sc2c1	/	27%	6%	?	?	22%
COc1ccc(OC)c(CNC(=O)c2cc3c(=O)oc4ccc(C)cc4c3s2)c1	-6%	/	/	/	5%	/
COc1ccc(/C=C(\C#N)C(=O)Nc2ccccn2)cc1	/	-8%	?	-7%	2.1µM*	14%
COC(=O)Nc1nnc(/C=C/c2ccc(OC)cc2)s1	8.9µM*	?	?	3.5µM*	6µM*	?
CCC(C)C(=O)Nc1nnc(CCc2ccccc2)s1 (stereo unspecified)	/	9%	2%	12%	-9%	28%
Cc1ccc(C(=O)N2c3ccccc3CC2C)o1 (stereo unspecified)	16µM*	2µM*	?	1µM*	7.6µM*	?
CCCCn1nc(C(=O)Nc2ccccc2N2CCCC2)c2ccccc2c1=O	/	-5%	-2%	-2%	0%	?
COc1ccccc1N1CCN(C(=S)Nc2ccc(S(=O)(=O)N3CCOCC3)cc2)CC1	/	-4%	-15%	-9%	-2%	?
COc1ccc(OC)c(C(C)NC(=O)Nc2ccccc2)c1 (stereo unspecified)	9%	-4%	-1%	-3%	4%	-2%
COc1cc(C)ccc1OCCSc1nc2ccc(NC(=O)c3ccc4c(c3)OCO4)cc2s1	/	/	/	/	-13%	/
CC(OC(=O)C1CCCC1)C(=O)Nc1ccc(C(N)=O)cc1 (stereo unspecified)	/	-4%	5%	-1%	-2%	3%
CN(C(Cc1ccc(OS(=O)(=O)c2cccc3cnccc23)cc1)C(=O)N1CCN(c2ccccc2)CC1)S(=O)(=O)c1cccc2cnccc12 (stereo unspecified)	-18%	/	/	/	/	/
c1coc(CNc2ncnc3sc4c(c23)CCCCC4)c1	2%	-1%	0%	15%	?	?
COC(=O)c1ccc(N=NN2CCCCC2)cc1	14µM*	2.8µM*	8.2µM*	2.2µM*	8.5µM*	?
Brc1ccc(-c2ccc(/C=N/Nc3nc4ccccc4[nH]3)o2)cc1	7.9µM*	?	?	?	0.85µM*	?
COc1cc(C(=O)N2CCN(C)C(C)C2)ccc1OC1CCN(C(C)=O)CC1 (stereo unspecified)	/	7%	9%	8%	-8%	28%
SMILES	SMN2 splice enh	NPC1 promoter act	ELG1 genotoxic	Rab9 promoter act	FLuc modulator	ELG1 DNA repair
NC(=O)c1ccccc1N/C=C/C(=O)c1ccc(Cl)cc1Cl	1µM*	0.79µM*	?	0.5µM*	0.19µM*	?
CC1CCCCN1C(=O)COC(=O)C1CCN(S(=O)(=O)c2c(Cl)cccc2Cl)CC1 (stereo unspecified)	/	-1%	-2%	3%	2%	0%
COc1cc(/C=C/C(=O)OCC(=O)N2CCCc3ccccc32)ccc1OC(F)F	/	1%	1%	0%	0%	1%
COC(=O)c1ccccc1NC(=O)c1cc2ccccc2o1	/	?	-1%	?	13µM*	?
C[C@@H]1C[C@@H]2[C@H]3CCC4=CC(=O)C=C[C@]4(C)[C@]3(F)[C@@H](O)C[C@]2(C)[C@@]1(O)C(=O)CO	-6%[20.6 µM]	/	/	/	/	/
CS(=O)(=O)Nc1ccccc1C(=O)Nc1ccc2c(c1)OCCO2	18%	0%	?	2%	12µM*	?
Cc1cccc(C(=O)OC(C)C(=O)Nc2ccc(S(=O)(=O)Nc3ncccn3)cc2)c1C (stereo unspecified)	/	-2%	1%	1%	0%	4%
CCOc1ccccc1NC(=O)c1cc2ccccc2oc1=O	/	3.2µM*	9%	1.1µM*	-17%	8%
Cc1ccc(NC(=S)N2CCN(Cc3ccccc3)CC2)cc1	-58%	0%	34%	14%	12µM*	5%
Cc1cccc(-c2nc(C#N)c(NCC3CCCO3)o2)c1 (stereo unspecified)	/	2.8µM*	?	2.5µM*	12µM*	?
O=C(O)c1cc(-c2ccc3c(c2)OCO3)nc2ccc(Br)cc12	7%	10%	5%	11%	3µM*	0%
CCn1ccnc1CN1CCc2c([nH]c3ccccc23)C1C(C)(C)C (stereo unspecified)	/	-3%	-10%	-3%	4%	-14%
CC(=O)Nc1ccc(S(=O)(=O)NCc2cn3c(C)csc3n2)cc1	-57%	-4%	1%	0%	-2%	11%
CC(=O)NCC(=O)N[C@H](CCC(=O)O)C(=O)O	-12%	/	/	/	/	/
CNC(=O)c1ccc(-c2cc3onc(-c4ccccc4)c3c(=O)n2C)cc1	/	/	16%	/	/	?
CCOc1ccc(N=Nc2ccc(O)c3ncccc23)cc1	/	-13%	?	1%	-13%	?
O=C(Nc1ccccn1)c1ccc2c(c1)OCO2	11µM*	3.2µM*	?	1.3µM*	12µM*	?
O=C(N/N=C/c1c[nH]c2ccccc12)c1cc(-c2cccc3ccccc23)n[nH]1	18%	-12%	-2%	-1%	15µM*	-29%
Nc1c(C(=O)N/N=C/c2ccc(Cl)cc2)cnn1-c1ccccc1	/	29%	14%	?	6%	1%
O=C(/C=C/c1ccccc1)Nc1ccc(Br)cn1	11µM*	3%	?	1.4µM*	?	?
